Results as given in PubChem BioAssay (Tox21).
Results filed as inconclusive are left out. Active and inactive are the calls of the source. Unless noted, the call rests on the fitted dose curve.

system: not listed separately; experiment: qHTS assay to identify small molecule antagonists of the estrogen related receptor signaling pathway with the pleiotropic PPARgamma coactivator (PGC) from Tox21 10K library (AID 1224841; call rule not given here; further: actives are mostly falling curves and most rising ones were filed inactive; nearly all actives have a fitted effect of over 50% in size; further: potency means the concentration at half of the fitted maximal effect); conditions: PGC/ERR reporter cell line, ONE-Glo luciferase, 18 h; series mostly up to 92.4 µM; activity, negative = inhibition: at the top concentration
Procedure, shortened: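 Luminescence read-out (One-Glo luciferase reagent, 30 min at room temperature) from PGC/ERR cells exposed to DMSO-dissolved test compounds for 18 h at 37 C; cells, 2,000 per well, had been preincubated 6 h before compound transfer.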
On the % scale 0 is the no-effect control and ±100 the full control effect.

SMILES | Potency | activity, negative = inhibition
Nc1ccc(Cc2ccc(N)c(Cl)c2)cc1Cl | 13.2 µM (active) | –
CC1(c2ccc(Oc3ccccc3)cc2)OC(=O)N(Nc2ccccc2)C1=O (stereo unspecified) | 4.89 µM (active) | –
CC(C)(C)C(O)/C(=C\c1ccc(Cl)cc1Cl)n1cncn1 (stereo unspecified) | 29.4 µM (active) | –
O=C(CCl)C(Cl)Cl | 61.7 µM (active) | –
CC(C)(C)c1cc([N+](=O)[O-])cc(C(C)(C)C)c1O | 2.73 µM (active) | –
ClC1=C(Cl)[C@]2(Cl)[C@@H]3[C@@H]4C[C@@H]([C@H]5O[C@@H]45)[C@@H]3[C@@]1(Cl)C2(Cl)Cl | 61.1 µM (active) | –
CCCCOCN(C(=O)CCl)c1c(CC)cccc1CC | 12.2 µM (active) | –
N#Cc1c(-c2ccc(Cl)cc2)[nH]c(C(F)(F)F)c1Br | 0.486 µM (active) | –
C[C@@H]1O[C@@H](O[C@@H]2C=C3CC[C@@H]4[C@H](CC[C@]5(C)[C@@H](c6ccc(=O)oc6)CC[C@]45O)[C@@]3(C)CC2)[C@H](O)[C@H](O)[C@H]1O | 0.0237 µM (active) | –
CC[C@H]1C[C@@H]2C[C@H]3c4[nH]c5ccc(OC)cc5c4CCN(C2)[C@@H]13 | 53.5 µM (active) | –
Oc1cc(Cl)c(Cl)c(Cl)c1 | 36.6 µM (active) | –
COc1cccc(C(=O)CCN[C@@H](C)[C@H](O)c2ccccc2)c1 | – | -1.89% [at 42.5 µM] (inactive)
C[C@]12CC[C@H](O)C[C@H]1CC[C@@H]1[C@@H]2C[C@@H](O)[C@]2(C)[C@@H](C3=CC(=O)OC3)CC[C@]12O | 3.86 µM (active) | –

system: not listed separately; experiment: qHTS assay to identify small molecule agonists of the estrogen related receptor signaling pathway with the pleiotropic PPARgamma coactivator (PGC) from Tox21 10K library (AID 1224842; active means well fitted activation curve with a large enough effect in the repeat runs; further: nearly all actives have a fitted effect of over 15% in size); conditions: PGC/ERR reporter cell line, luciferase ONE-Glo, 18 h; series mostly up to 92.4 µM; activation: at the top concentration
Procedure, shortened: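 Luminescence from One-Glo (30 min, room temperature) measured after PGC/ERR cells had 18 h at 37 C with pinned compound (23 nL in DMSO). Cells had been seeded at 2,000 per well and pre-incubated 6 h.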

SMILES | activation | Potency
Nc1ccc(Cc2ccc(N)c(Cl)c2)cc1Cl | 0.273% (inactive) | –
CC1(c2ccc(Oc3ccccc3)cc2)OC(=O)N(Nc2ccccc2)C1=O (stereo unspecified) | -24.7% (inactive) | –
CC(C)(C)C(O)/C(=C\c1ccc(Cl)cc1Cl)n1cncn1 (stereo unspecified) | -26.2% (inactive) | –
Nc1ccc(Sc2ccc(N)cc2)cc1 | -0.0097% (inactive) | –
O=C(CCl)C(Cl)Cl | -35.4% (inactive) | –
ClC1=C(Cl)[C@]2(Cl)[C@@H]3[C@@H]4C[C@@H]([C@H]5O[C@@H]45)[C@@H]3[C@@]1(Cl)C2(Cl)Cl | -17.6% (inactive) | –
CCCCOCN(C(=O)CCl)c1c(CC)cccc1CC | -33.3% (inactive) | –
N#Cc1c(-c2ccc(Cl)cc2)[nH]c(C(F)(F)F)c1Br | -18.3% (inactive) | –
CC[C@H]1C[C@@H]2C[C@H]3c4[nH]c5ccc(OC)cc5c4CCN(C2)[C@@H]13 | -15.4% (inactive) | –
S=C=Nc1cccc2ccccc12 | -13.1% (inactive) | –
Oc1cc(Cl)c(Cl)c(Cl)c1 | -21.5% (inactive) | –
COc1cccc(C(=O)CCN[C@@H](C)[C@H](O)c2ccccc2)c1 | -0.573% [at 42.5 µM] (inactive) | –
CC(C)(O)c1cnn2c(-c3ccc(F)c(-c4c(F)cccc4C#N)c3)cnc2n1 | -17% (inactive) | –
COc1ccc(N)cc1N | – | inactive
CC(C)CCCCCCCOP(=O)(Oc1ccccc1)Oc1ccccc1 | -7.7% (inactive) | –
C[C@]12CC[C@H](O)C[C@H]1CC[C@@H]1[C@@H]2C[C@@H](O)[C@]2(C)[C@@H](C3=CC(=O)OC3)CC[C@]12O | -31.5% (inactive) | –

target: Thyrotropin receptor (Homo sapiens) (UniProt P16473); experiment: qHTS assay to identify small molecule agonists of the thyroid stimulating hormone receptor (TSHR) signaling pathway (AID 1224843); conditions: TSHR-HEK293 cells, cAMP HTRF, agonist mode, 30 min; series mostly up to 92.4 µM; activation: at the top concentration; further: nearly all actives have a fitted effect of over 45% in size; further: potency means the concentration at half of the fitted maximal effect
Procedure, shortened: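 A cell-based cAMP HTRF format was run in TSHR-transfected HEK293 cells, 800 per well. Treatment: 30 min, room temperature. Detection: 1 h with labelled cAMP and anti-cAMP cryptate. Concentration-response over 15 points, three replicates.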

Chain of Thyrotropin receptor (Homo sapiens) (P16473 whole entry, looked up): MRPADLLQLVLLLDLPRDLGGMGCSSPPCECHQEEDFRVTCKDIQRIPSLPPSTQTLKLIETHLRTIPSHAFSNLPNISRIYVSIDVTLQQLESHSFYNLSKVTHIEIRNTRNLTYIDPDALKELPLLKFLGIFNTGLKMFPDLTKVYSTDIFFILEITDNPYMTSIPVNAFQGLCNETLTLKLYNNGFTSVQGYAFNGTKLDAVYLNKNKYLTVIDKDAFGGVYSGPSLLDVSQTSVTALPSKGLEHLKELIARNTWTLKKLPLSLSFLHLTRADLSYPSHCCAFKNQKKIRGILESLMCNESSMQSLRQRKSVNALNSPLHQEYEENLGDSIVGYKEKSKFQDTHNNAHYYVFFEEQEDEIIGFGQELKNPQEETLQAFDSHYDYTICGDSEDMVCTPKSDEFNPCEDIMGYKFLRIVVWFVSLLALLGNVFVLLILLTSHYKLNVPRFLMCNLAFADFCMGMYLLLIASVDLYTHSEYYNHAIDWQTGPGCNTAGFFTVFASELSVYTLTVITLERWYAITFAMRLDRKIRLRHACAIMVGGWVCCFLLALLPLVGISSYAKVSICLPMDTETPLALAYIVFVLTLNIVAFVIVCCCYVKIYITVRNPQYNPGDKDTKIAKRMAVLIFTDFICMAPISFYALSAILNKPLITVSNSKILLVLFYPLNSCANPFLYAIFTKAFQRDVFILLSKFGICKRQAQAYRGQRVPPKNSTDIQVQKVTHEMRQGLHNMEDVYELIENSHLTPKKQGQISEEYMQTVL

SMILES | activation | Potency
Nc1ccc(Cc2ccc(N)c(Cl)c2)cc1Cl | -20.6% (inactive) | –
CCCCCCCCc1ccc(O)cc1 | 7.37% (inactive) | –
CC(=O)O[C@H]1CC[C@@]2(C)C(=CC[C@@H]3[C@@H]2CC[C@]2(C)C(=O)CC[C@@H]32)C1 | -20.3% (inactive) | –
Nc1ccc(Sc2ccc(N)cc2)cc1 | -5.09% (inactive) | –
O=CC(Br)(Br)Br | – | 30.5 µM (active)
CC(C)(C)c1cc([N+](=O)[O-])cc(C(C)(C)C)c1O | 0.226% (inactive) | –
ClC1=C(Cl)[C@]2(Cl)[C@@H]3[C@@H]4C[C@@H]([C@H]5O[C@@H]45)[C@@H]3[C@@]1(Cl)C2(Cl)Cl | – | 1.93 µM (active)
CC(C)N1C(=O)N(c2ccccc2)CSC1=NC(C)(C)C | -1.47% (inactive) | –
N#Cc1ccc(O)cc1 | -0.0526% (inactive) | –
CCCCOCN(C(=O)CCl)c1c(CC)cccc1CC | -14.1% (inactive) | –
CCCOCC(=Nc1ccc(Cl)cc1C(F)(F)F)n1ccnc1 | – | 54.4 µM (active)
N#Cc1c(-c2ccc(Cl)cc2)[nH]c(C(F)(F)F)c1Br | 4.39% (inactive) | –
CCN(CC)c1c([N+](=O)[O-])cc(C(F)(F)F)c(N)c1[N+](=O)[O-] | – | 13.7 µM (active)
CNC(C)Cc1ccc2c(c1)OCO2 (stereo unspecified) | -4.96% (inactive) | –
Oc1cc(Cl)c(Cl)c(Cl)c1 | 4.26% (inactive) | –
CN(C)CCc1c[nH]c2ccc(O)cc12 | -16.1% (inactive) | –
COc1cccc(C(=O)CCN[C@@H](C)[C@H](O)c2ccccc2)c1 | 21% [at 42.5 µM] (inactive) | –
c1ccc2c(c1)OCC(C1=NCCN1)O2 (stereo unspecified) | – | 15 µM (active)
c1cc[c]([Sb]([c]2ccccc2)[c]2ccccc2)cc1 | 18.2% (inactive) | –
CC(C)(O)c1cnn2c(-c3ccc(F)c(-c4c(F)cccc4C#N)c3)cnc2n1 | 21.8% (inactive) | –
CC(C)CCCCCCCOP(=O)(Oc1ccccc1)Oc1ccccc1 | – | 24.5 µM (active)
C[C@]12CC[C@H](O)C[C@H]1CC[C@@H]1[C@@H]2C[C@@H](O)[C@]2(C)[C@@H](C3=CC(=O)OC3)CC[C@]12O | -7.74% (inactive) | –
